Data as given in the OligoGym collection.

biological target: TTLL4; experiment: pooled miR-30 sensor sort-seq; sequence = guide strand; details: shRNA
Also: reference of the scale not given here.

Which sensor-assay potency score (higher = more potent) does the source give for TTGATCACAGGTAACGTCTGGG here?
Its sensor-assay potency score (higher = more potent) is 0.356.

For TTTATTGACACTGTAGTTGGTC, which sensor-assay potency score (higher = more potent) is on record?
The sensor-assay potency score (higher = more potent) was 0.947.

Which sensor-assay potency score (higher = more potent) does the source give for TTCTTCTGTATCTTCAGTCTCA here?
Its sensor-assay potency score (higher = more potent) is 0.119.

TTAGCTTCTGATGCTCTCGAAT was tested. Which sensor-assay potency score (higher = more potent) did it give?
Its sensor-assay potency score (higher = more potent) is -0.842.

How did the sensor-assay potency score (higher = more potent) turn out when TTTGACAACAACATCCTTTATC was run?
Its sensor-assay potency score (higher = more potent) is -1.2.

How did the sensor-assay potency score (higher = more potent) turn out when AGTTTTGACAACAACATCCTTT was run?
The sensor-assay potency score (higher = more potent) was -0.763.

Which sensor-assay potency score (higher = more potent) does the source give for TAGTTTTGACAACAACATCCTT here?
Its sensor-assay potency score (higher = more potent) is -0.466.

For TGTATCTTCAGTCTCAGCCTGA, which sensor-assay potency score (higher = more potent) is on record?
The sensor-assay potency score (higher = more potent) was 0.277.

With TTGCTAGTCTCTGATTTGCTGA as the sequence, how does the sensor-assay potency score (higher = more potent) read?
The sensor-assay potency score (higher = more potent) was -0.807.

For TTTTTATTGACACTGTAGTTGG, which sensor-assay potency score (higher = more potent) is on record?
The sensor-assay potency score (higher = more potent) was -0.76.

How did the sensor-assay potency score (higher = more potent) turn out when TCGCACATACATCTTGAGCAGG was run?
The sensor-assay potency score (higher = more potent) was -1.1.

With TTGAGTATCACGTCATCCTTTG as the sequence, how does the sensor-assay potency score (higher = more potent) read?
Its sensor-assay potency score (higher = more potent) is -0.629.

biological target: TTYH3; experiment: as above; details: shRNA

Which sensor-assay potency score (higher = more potent) does the source give for TTGCACGTAGTCCAGATGCAGG here?
Its sensor-assay potency score (higher = more potent) is -1.46.

With TAGCCCAGCCACCTGTACCAGT as the sequence, how does the sensor-assay potency score (higher = more potent) read?
The sensor-assay potency score (higher = more potent) was -1.16.

Which sensor-assay potency score (higher = more potent) does the source give for AAGCTCAGCCACGACATCCTGC here?
Its sensor-assay potency score (higher = more potent) is -0.514.

TTGGCTCTCATGCTGGAGGTGT was tested. Which sensor-assay potency score (higher = more potent) did it give?
Its sensor-assay potency score (higher = more potent) is -0.0842.

How did the sensor-assay potency score (higher = more potent) turn out when TAGTCGGTGTCCTCGGGCCGGA was run?
The sensor-assay potency score (higher = more potent) was -1.53.

How did the sensor-assay potency score (higher = more potent) turn out when TTTTGCTGCCAGGTGTGCGGGA was run?
Its sensor-assay potency score (higher = more potent) is -0.687.

For TAGCAGAAGCCGGTCAGCGCTT, which sensor-assay potency score (higher = more potent) is on record?
Its sensor-assay potency score (higher = more potent) is -0.823.

With TTGCCGTAGAATCCCACTGCGA as the sequence, how does the sensor-assay potency score (higher = more potent) read?
Its sensor-assay potency score (higher = more potent) is -1.44.

TTCAGCACCTCCTGGACGCGGA was tested. Which sensor-assay potency score (higher = more potent) did it give?
Its sensor-assay potency score (higher = more potent) is -0.58.

For TAGAATCCCACTGCGATGCCGG, which sensor-assay potency score (higher = more potent) is on record?
Its sensor-assay potency score (higher = more potent) is -0.487.

How did the sensor-assay potency score (higher = more potent) turn out when TATTTGGCTCTCATGCTGGAGG was run?
The sensor-assay potency score (higher = more potent) was -0.854.

Which sensor-assay potency score (higher = more potent) does the source give for ATGATGACACACCAGGCCGTGC here?
The sensor-assay potency score (higher = more potent) was -1.46.
